Experimental data reported in PubChem BioAssay (NCI).
About 83,000 compounds went through this panel and 20% of them were active in at least one assay; those are over-represented in the sample as a whole.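 Treatment: one concentration, 48 hours, 96-well format. Scoring: percent growth, with anything below 10 considered active.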 The source made the active and inactive calls.

Assays:
Assay in all cases: NCI-60 one-dose screen, 48 h (100 = growth as untreated, 0 = no growth, -100 = all killed)
[1] = tested on: NCI-H23 lung
[2] = tested on: NCI-H226 lung
[3] = tested on: NCI-H322M lung
[4] = tested on: HOP-62 NSCLC
[5] = tested on: NCI-H460 lung
[6] = tested on: HOP-92 NSCLC
[7] = tested on: NCI-H522 lung
[8] = tested on: A549/ATCC NSCLC
[9] = tested on: 786-0 renal
[10] = tested on: COLO 205 colon
[11] = tested on: DU-145 prostate
[12] = tested on: K-562 leukemia
[13] = tested on: MALME-3M melanoma
[14] = tested on: MDA-MB-231 breast
[15] = tested on: RXF 393 renal
[16] = tested on: SF-268 CNS
[17] = tested on: SF-295 CNS
[18] = tested on: SF-539 CNS
[19] = tested on: UACC-257 melanoma
[20] = tested on: M14 melanoma

Measured: growth

O=C1c2cc3c(cc2-c2c1c1ccc(Cl)cc1c(=O)n2CCCn1ccnc1)OCO3
active: [1]; 10 µM unless noted -38.2% | [2]; 10 µM unless noted 1.03% | [4]; 10 µM unless noted 5.44% | [5]; 10 µM unless noted 2.4% | [6]; 10 µM unless noted -2.88% | [7]; 10 µM unless noted -26.1% | [9]; 10 µM unless noted -40.9% | [11]; 10 µM unless noted -42.2% | [12]; 10 µM unless noted 1.87% | [13]; 10 µM unless noted -24.6% | [15]; 10 µM unless noted -36.7% | [16]; 10 µM unless noted 8.11% | [17]; 10 µM unless noted -10.1% | [18]; 10 µM unless noted -50.3% | [19]; 10 µM unless noted -3.1% | [20]; 10 µM unless noted -28.6%
inactive: [3]; 10 µM unless noted 10.5% | [8]; 10 µM unless noted 19.6% | [10]; 10 µM unless noted 14.5% | [14]; 10 µM unless noted 46.4%

CN(C)CCNc1ncc(F)c(-c2cnc3cc(-c4cnn(C)c4)ccn23)n1
inactive: [1]; 0.005 µM 101% | [1]; 30 µM 56.9% | [2]; 10 µM unless noted 76.5% [30 µM] | [3]; 0.005 µM 95.6% | [3]; 30 µM 44.7% | [4]; 0.005 µM 103% | [4]; 30 µM 60.2% | [5]; 0.005 µM 101% | [5]; 30 µM 15.7% | [6]; 0.005 µM 105% | [6]; 30 µM 61.4% | [7]; 0.005 µM 92.4% | [7]; 30 µM 51.9% | [8]; 0.005 µM 101% | [8]; 30 µM 34.3% | [9]; 0.005 µM 102% | [9]; 30 µM 44.2% | [10]; 10 µM unless noted 25.8% [30 µM] | [11]; 0.005 µM 107% | [11]; 30 µM 27.5% | [12]; 0.005 µM 102% | [12]; 30 µM 41.6% | [13]; 0.005 µM 99.7% | [13]; 30 µM 53.5% | [14]; 0.005 µM 98.4% | [14]; 30 µM 54.3% | [15]; 10 µM unless noted 110% [0.005 µM] | [16]; 0.005 µM 100% | [16]; 30 µM 57.7% | [17]; 0.005 µM 102% | [17]; 30 µM 70.8% | [18]; 0.005 µM 97.2% | [18]; 30 µM 46.3% | [19]; 0.005 µM 100% | [19]; 30 µM 93.5% | [20]; 10 µM unless noted 107% [0.005 µM]

CC(=O)/C=C/c1ccc(N(CCO)Cc2ccc(C(C)(C)C)cc2)cc1
inactive: [1]; 10 µM 75.5% | [2]; 10 µM 72.9% | [4]; 10 µM 78.6% | [5]; 10 µM 74.4% | [6]; 10 µM 54.7% | [7]; 10 µM 70.1% | [8]; 10 µM 66.3% | [9]; 10 µM 87.5% | [10]; 10 µM 90.1% | [11]; 10 µM 78% | [12]; 10 µM 54.6% | [13]; 10 µM 84.5% | [14]; 10 µM 77.5% | [15]; 10 µM 87.5% | [16]; 10 µM 78.9% | [17]; 10 µM 63.5% | [18]; 10 µM 86.9% | [19]; 10 µM 80.8% | [20]; 10 µM 69.4%
active: [1]; 100 µM -70.7% | [2]; 100 µM -78.1% | [3]; 10 µM unless noted -98.7% [100 µM] | [4]; 100 µM -92.7% | [5]; 100 µM -86% | [6]; 100 µM -94.5% | [7]; 100 µM -71% | [8]; 100 µM -99.3% | [9]; 100 µM -93.4% | [10]; 100 µM -76.6% | [11]; 100 µM -99.7% | [12]; 100 µM -49.3% | [13]; 100 µM -85.8% | [14]; 100 µM -90.4% | [15]; 100 µM -75.9% | [16]; 100 µM -82.2% | [17]; 100 µM -84.9% | [18]; 100 µM -96.4% | [19]; 100 µM -79.5% | [20]; 100 µM -84.9%

CCN(Cc1ccccc1)c1ccc(/C=C2\COc3ccccc3C2=O)cc1
active: [7]; 100 µM 2.07% | [12]; 100 µM 6.4%
inactive: [1]; 10 µM 97.2% | [1]; 100 µM 37.1% | [2]; 10 µM 95.4% | [2]; 100 µM 50.9% | [3]; 10 µM unless noted 75.9% [100 µM] | [4]; 10 µM 89.6% | [4]; 100 µM 56.8% | [5]; 10 µM 100% | [5]; 100 µM 45.8% | [6]; 10 µM 85.9% | [6]; 100 µM 23% | [7]; 10 µM 88.5% | [8]; 10 µM 99.4% | [8]; 100 µM 47% | [9]; 10 µM 86.9% | [9]; 100 µM 54.5% | [10]; 10 µM 106% | [10]; 100 µM 38.9% | [11]; 10 µM 101% | [11]; 100 µM 47.8% | [12]; 10 µM 78.4% | [13]; 10 µM 99.1% | [13]; 100 µM 54.5% | [14]; 10 µM 101% | [14]; 100 µM 43% | [15]; 10 µM 109% | [15]; 100 µM 37.3% | [16]; 10 µM 101% | [16]; 100 µM 54.7% | [17]; 10 µM 94.4% | [17]; 100 µM 54.4% | [18]; 10 µM 97.3% | [18]; 100 µM 61.1% | [19]; 10 µM 92.6% | [19]; 100 µM 42.8% | [20]; 10 µM 97.4% | [20]; 100 µM 28.9%

Nc1nc(CSc2n[nH]c(N)n2)nc(Nc2ccccc2)n1
inactive: [1]; 10 µM unless noted 102% | [2]; 10 µM unless noted 101% | [3]; 10 µM unless noted 97.8% | [4]; 10 µM unless noted 106% | [5]; 10 µM unless noted 103% | [6]; 10 µM unless noted 95.4% | [7]; 10 µM unless noted 93.4% | [8]; 10 µM unless noted 102% | [9]; 10 µM unless noted 96% | [10]; 10 µM unless noted 109% | [11]; 10 µM unless noted 104% | [12]; 10 µM unless noted 99.1% | [13]; 10 µM unless noted 104% | [14]; 10 µM unless noted 105% | [15]; 10 µM unless noted 114% | [16]; 10 µM unless noted 93.1% | [17]; 10 µM unless noted 97.6% | [18]; 10 µM unless noted 102% | [19]; 10 µM unless noted 107% | [20]; 10 µM unless noted 105%
